# PubChem BioAssay (EPA / NIEHS)
# “And” between values parts separate entries of the source, which are not always exact repeats. Identical values can stand only once. The source made the active and inactive calls. How the source made its calls: active means hit-call score of the fitted dose curve at least 0.9, where 1 is the maximum; inactive means score below 0.9.
# Columns and labels:
# [1] = read-out: Matrix Metallopeptidase 1 (MMP1), MMP1 (gene 4312); assay: BSK_MyoF_MMP1: BioMAP Diversity Plus: MyoF Assay for Matrix Metallopeptidase 1 (MMP1) Biomarker Activity (AID 2284268); details: primary human lung fibroblasts
# Outline: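 Human lung fibroblast primary cells; MMP1 measured by ELISA 24 h after dosing, fitted in the positive direction relative to DMSO. Parallel SRB staining (0.1%, after 10% TCA fixation, 560 nm) assesses overt cytotoxicity.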
# [2] = read-out: TIMP metallopeptidase inhibitor 1 (TIMP1), TIMP1 (gene 7076); assay: BSK_MyoF_TIMP1: BioMAP Diversity Plus: MyoF Assay for TIMP metallopeptidase inhibitor 1 (TIMP1) Biomarker Activity (AID 2284269); details: primary human lung fibroblasts
# Outline: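 Primary human lung fibroblasts, MyoF multiplex system; chemical exposure 24 h; TIMP-1 by ELISA; positive fitting direction vs DMSO control.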
# [3] = BSK_MyoF_SRB: Viability Assessment in the BioMAP Diversity Plus: MyoF Assay (AID 2284267); details: primary human lung fibroblasts;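 further: total protein by SRB absorbance in parallel cultures as cytotoxicity measure; cells assessed 24 h after compound addition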
# Outline: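 Lung fibroblast cultures, 24 h post-dose; fix 10% TCA, stain 0.1% SRB, read 560 nm. Signal = total protein as cytotoxicity measure; fitted relative to DMSO negative control.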
# [4] = read-out: KRT18 (gene 3875); assay: BSK_BF4T_Keratin818: BioMAP Diversity Plus: BF4T Assay for Keratin 818 Biomarker Activity (AID 2284266); details: primary human bronchial epithelial cells with fibroblasts
# Outline: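 Keratin 8/18 levels quantified by ELISA after 24 h chemical treatment of bronchial epithelial cell/dermal fibroblast co-cultures, fitted in positive direction relative to DMSO. Parallel SRB staining tracks overt cytotoxicity.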
# [5] = read-out: Matrix Metallopeptidase 1 (MMP1), MMP1 (gene 4312); assay: BSK_BF4T_MMP1: BioMAP Diversity Plus: BF4T Assay for Matrix Metallopeptidase 1 (MMP1) Biomarker Activity (AID 2284270); details: primary human bronchial epithelial cells with fibroblasts
# Outline: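 MMP-1 quantified by ELISA in primary human bronchial epithelial/dermal fibroblast co-cultures, 24 hours post-dosing, with DMSO as baseline; parallel sulforhodamine B staining (560 nm) tracks overt cytotoxicity.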
# [6] = read-out: Matrix Metallopeptidase 3 (MMP3), MMP3 (gene 4314); assay: BSK_BF4T_MMP3: BioMAP Diversity Plus: BF4T Assay for Matrix Metallopeptidase 3 (MMP3) Biomarker Activity (AID 2284271); details: primary human bronchial epithelial cells with fibroblasts
# Outline: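 MMP-3 level read by ELISA after 24 h chemical exposure of bronchial epithelial cell/dermal fibroblast co-cultures, fitted upward relative to DMSO. Parallel cultures stained with 0.1% SRB after TCA fixation gauge overt cytotoxicity.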
# [7] = read-out: Tissue plasminogen activator (tPA), PLAT (gene 5327); assay: BSK_BF4T_tPA: BioMAP Diversity Plus: BF4T Assay for Tissue plasminogen activator (tPA) Biomarker Activity (AID 2284272); details: primary human bronchial epithelial cells with fibroblasts
# Outline: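 tPA level quantified by ELISA at 24 h post-treatment in bronchial epithelial/dermal fibroblast co-cultures, gain of signal scored against DMSO baseline. Parallel cultures stained with 0.1% SRB (560 nm) to flag overt cytotoxicity.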
# [8] = read-out: Plasminogen Activator Inhibitor-1 (PAI1), SERPINE1 (gene 5054); assay: BSK_BF4T_PAI1: BioMAP Diversity Plus: BF4T Assay for Plasminogen Activator Inhibitor-1 (PAI1) Biomarker Activity (AID 2284273); details: primary human bronchial epithelial cells with fibroblasts
# Outline: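 PAI-1 levels quantified by ELISA 24 h post-dosing in bronchial epithelial cell plus dermal fibroblast cultures. Signal gain referenced to DMSO baseline. Sulforhodamine B total-protein staining of parallel wells checked cytotoxicity.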
# [9] = BSK_BF4T_SRB: Viability Assessment in the BioMAP Diversity Plus: BF4T Assay (AID 2284274); details: primary human bronchial epithelial cells with fibroblasts
# Outline: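 Cytotoxicity measured as total protein: cells fixed with 10% TCA, stained with 0.1% SRB, read at 560 nm. Bronchial epithelial/dermal fibroblast co-culture, 24 h after dosing, with positive-direction fitting relative to DMSO.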
# [10] = read-out: urokinase Plasminogen Activator (uPA), PLAU (gene 5328); assay: BSK_BF4T_uPA: BioMAP Diversity Plus: BF4T Assay for urokinase Plasminogen Activator (uPA) Biomarker Activity (AID 2284275); details: primary human bronchial epithelial cells with fibroblasts
# Outline: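 uPA levels measured by ELISA at 24 hours in BF4T cultures (bronchial epithelial cells plus dermal fibroblasts) and compared with DMSO; cytotoxicity tracked in parallel cultures by sulforhodamine B staining.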
structure (smiles),measurement,setting,value
C=CC(=O)NCOCCCC,outcome,[1],inactive
same,outcome,[2],inactive
CCCCCCCCC(CO)CCCCCC (stereo not given),outcome,[3],inactive
same,outcome,[1],inactive
same,outcome,[2],inactive
C=CC(=O)OCCCCCCOC(=O)C=C,AC50,[1],4.83 µM (active)
same,AC50,[2],29.4 µM (active)
CCOC(=O)C1=NN(c2ccc(Cl)cc2Cl)C(C)(C(=O)OCC)C1 (stereo not given),outcome,[1],inactive
same,outcome,[2],inactive
COC(OC)(C(=O)c1ccccc1)c1ccccc1,outcome,[3],inactive
same,outcome,[1],inactive
same,outcome,[2],inactive
Clc1cc(Cl)c(Cl)c(Cl)c1Cl,AC50,[3],20 µM (active)
same,AC50,[1],23.2 µM (active)
same,outcome,[2],inactive
CC(c1cc(C(C)(C)C)cc(C(C)(C)C)c1O)c1cc(C(C)(C)C)cc(C(C)(C)C)c1O,outcome,[3],inactive
same,outcome,[1],inactive
same,outcome,[2],inactive
CC(C)c1cccc(C(C)C)c1N,outcome,[3],inactive
same,outcome,[1],inactive
same,outcome,[2],inactive
CCC1(C)C(=O)N(Cl)C(=O)N1Cl (stereo not given),outcome,[1],inactive
same,outcome,[2],inactive
CC=C(C)C=CC=C(C)C,outcome,[1],inactive
same,outcome,[2],inactive
CCNc1nc(NC(C)(C)C)nc(OC)n1,outcome,[3],inactive
same,outcome,[1],inactive
same,outcome,[2],inactive
CCCCCCOC(=O)CCCCC(=O)OCCCCCC,outcome,[1],inactive
same,outcome,[2],inactive
c1ccc2sc(SSN3CCOCC3)nc2c1,AC50,[1],4.91 µM (active)
same,AC50,[2],31.5 µM (active)
CCOC(=O)C1=NOC(c2ccccc2)(c2ccccc2)C1,outcome,[3],inactive
same,outcome,[1],inactive
same,outcome,[2],inactive
O=C(O)C(F)(F)C(F)(F)C(F)(F)C(F)(F)C(=O)O,outcome,[4],inactive
same,outcome,[1],inactive
same,outcome,[2],inactive
same,outcome,[5],inactive
same,outcome,[6],inactive
same,outcome,[7],inactive
same,outcome,[8],inactive
same,outcome,[9],inactive
same,outcome,[10],inactive
C=CC(=O)OCC(C)OCC(C)OCC(C)OC(=O)C=C (stereo not given),AC50,[1],35.1 µM (active)
C=CC(=O)OCCCCCCCC(C)C,outcome,[1],inactive
same,outcome,[2],inactive
CC1=CC=C(C(C)C)CC1,outcome,[1],inactive
same,outcome,[2],inactive
CCCCCCCCCCCC(C)=O,outcome,[3],inactive
same,outcome,[1],inactive
same,outcome,[2],inactive
C=CCCCCCCCCC=O,outcome,[1],inactive
same,outcome,[2],inactive
CC/C=C\C/C=C\C/C=C\CCCCCCCC(=O)OC,AC50,[3],10.4 µM (active)
same,AC50,[1],36.5 µM (active)
same,AC50,[2],20 µM (active)
COc1ccc(C(=O)/C(Br)=C\C(=O)O)cc1,AC50,[1],16.1 µM (active) and 20 µM (active)
same,outcome,[2],inactive
CC(C)CCCCCOC(=O)CS,outcome,[1],inactive
same,outcome,[2],inactive
C[N+](C)(C)CCCNS(=O)(=O)C(F)(F)C(F)(F)C(F)(F)C(F)(F)C(F)(F)C(F)(F)C(F)(F)C(F)(F)F,AC50,[4],26.5 µM (active) and 5.95 µM (active)
same,AC50,[1],49.2 µM (active) and 41 µM (active)
same,outcome,[2],inactive
same,outcome,[5],inactive
same,AC50,[6],52.2 µM (active) and 51.4 µM (active)
same,AC50,[7],8.18 µM (active) and 7.16 µM (active)
same,outcome,[8],inactive
same,outcome,[9],inactive
same,outcome,[10],inactive
C=CC(=O)NC(C)(C)C,outcome,[1],inactive
same,outcome,[2],inactive
O=C1CCCCCCCCCCC1,outcome,[1],inactive
same,outcome,[2],inactive
COc1ccc(C(=O)c2ccccc2)c(O)c1,outcome,[1],inactive
same,outcome,[2],inactive
Fc1ccc(Br)cc1,outcome,[1],inactive
same,outcome,[2],inactive
CCCCC1C(=O)N(c2ccccc2)N(c2ccccc2)C1=O,outcome,[1],inactive
same,outcome,[2],inactive
CC=C(C)C(C)=O,outcome,[1],inactive
same,outcome,[2],inactive
Nc1cccc(N)n1,outcome,[1],inactive
same,outcome,[2],inactive
CCCCCCC=O,outcome,[1],inactive
same,outcome,[2],inactive
Cc1c(O)cccc1O,outcome,[1],inactive
same,outcome,[2],inactive
CCOC(=O)/C=C\C(=O)OCC,outcome,[1],inactive
same,outcome,[2],inactive
CC(Cl)COP(=O)(OCC(C)Cl)OCC(C)Cl (stereo not given),outcome,[1],inactive
same,outcome,[2],inactive
CCc1cccc(C)c1N(C(=O)CS(=O)(=O)O)C(C)COC (stereo not given),outcome,[1],inactive
same,outcome,[2],inactive
O=C(Oc1ccccc1)c1ccccc1C(=O)Oc1ccccc1,outcome,[1],inactive
same,outcome,[2],inactive
CC/C=C\CCOC(=O)c1ccccc1O,outcome,[1],inactive
same,AC50,[2],35.5 µM (active)
Oc1ccc(/C=C/c2cc(O)cc(O)c2)cc1,outcome,[1],inactive
same,outcome,[2],inactive
CCN1CN(CC)CN(CC)C1,outcome,[1],inactive
same,outcome,[2],inactive
CCCCCCCO,outcome,[1],inactive
same,outcome,[2],inactive
Oc1c(Cl)cc(Cl)c(Cl)c1Cl,outcome,[1],inactive
same,AC50,[2],33 µM (active)
CC1(C)CC(O)CC(C)(C)N1[O],outcome,[1],inactive
same,outcome,[2],inactive
O=C(Cl)c1c(Cl)c(Cl)c(C(=O)Cl)c(Cl)c1Cl,outcome,[1],inactive
same,outcome,[2],inactive
CC(C)[N+](C)(CCOC(=O)C1c2ccccc2Oc2ccccc21)C(C)C,outcome,[1],inactive
same,outcome,[2],inactive
O=C1CCCCCCCCCCCN1,outcome,[1],inactive
same,outcome,[2],inactive
C=C(C)C(=O)OCCCCCCCCCCCC,outcome,[1],inactive
same,outcome,[2],inactive
c1ccc2c(c1)[nH]c1ccccc12,outcome,[1],inactive
same,outcome,[2],inactive
CCCCCC1=CCCC1=O,outcome,[1],inactive
same,outcome,[2],inactive
